According to PMC7862700, “An all-to-all approach to the identification of sequence-specific readers for epigenetic DNA modifications on cytosine”:

Tests used:
Assay in all cases: DAPPL (digital affinity profiling via proximity ligation, sequencing); 10 mM Tris-HCl pH 7.5, 50 mM NaCl, 1 mM DTT, 4% glycerol, room temperature, 30 min; GST-TFs on glutathione beads, 16-mer random dsDNA library, 0.1% formaldehyde crosslink after washing; high values mean tight binding
Details in all cases: protein: recombinant; tags: N-terminal GST; dsDNA, one strand shown
FLI1 = target: T1, FLI1 (Homo sapiens, UniProt Q01543 1-452)
T1 sequence: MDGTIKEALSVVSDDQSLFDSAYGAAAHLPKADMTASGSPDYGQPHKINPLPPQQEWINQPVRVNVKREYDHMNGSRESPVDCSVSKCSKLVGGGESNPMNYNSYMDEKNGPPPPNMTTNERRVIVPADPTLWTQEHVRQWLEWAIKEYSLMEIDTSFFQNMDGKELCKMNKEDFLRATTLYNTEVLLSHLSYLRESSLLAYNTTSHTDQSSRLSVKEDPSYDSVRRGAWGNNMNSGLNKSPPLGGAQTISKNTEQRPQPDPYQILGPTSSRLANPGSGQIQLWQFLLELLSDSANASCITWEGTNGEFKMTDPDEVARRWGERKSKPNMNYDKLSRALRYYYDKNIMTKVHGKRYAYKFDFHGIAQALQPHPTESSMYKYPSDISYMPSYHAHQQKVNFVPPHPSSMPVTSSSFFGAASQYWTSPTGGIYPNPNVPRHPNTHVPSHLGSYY
Method in brief: (§1)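 Pools were built from human transcription factors expressed in yeast as GST fusions, captured on glutathione beads and DNA-barcoded, along with a tag-only sample. Incubation with 200 nmole of a 16-mer random double-stranded DNA library lasted 30 min at room temperature in Tris/NaCl/DTT/glycerol buffer, and was followed by washing, 0.1% formaldehyde crosslinking, proximity ligation, PCR amplification and Illumina NextSeq500 sequencing. Binding signal is the quotient of each hexamer's read frequency for a factor and its frequency for the tag-only sample.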

ELK1 = target: T2, ELK1 (Homo sapiens, UniProt P19419 1-428)
T2 sequence: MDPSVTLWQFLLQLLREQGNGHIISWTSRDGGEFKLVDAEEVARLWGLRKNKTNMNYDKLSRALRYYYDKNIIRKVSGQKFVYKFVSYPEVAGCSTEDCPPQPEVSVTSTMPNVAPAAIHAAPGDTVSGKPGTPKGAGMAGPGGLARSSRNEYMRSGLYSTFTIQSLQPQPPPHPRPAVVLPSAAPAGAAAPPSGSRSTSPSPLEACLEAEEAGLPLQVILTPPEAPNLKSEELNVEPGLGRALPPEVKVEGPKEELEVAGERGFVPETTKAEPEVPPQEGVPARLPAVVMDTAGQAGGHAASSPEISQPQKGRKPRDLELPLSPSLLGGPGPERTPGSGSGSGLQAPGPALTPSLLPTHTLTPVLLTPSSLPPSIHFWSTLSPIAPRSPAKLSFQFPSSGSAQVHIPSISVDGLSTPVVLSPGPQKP
Method in brief: as §1

GABPA = target: T3, GABPA (Homo sapiens, UniProt Q06546 1-454)
T3 sequence: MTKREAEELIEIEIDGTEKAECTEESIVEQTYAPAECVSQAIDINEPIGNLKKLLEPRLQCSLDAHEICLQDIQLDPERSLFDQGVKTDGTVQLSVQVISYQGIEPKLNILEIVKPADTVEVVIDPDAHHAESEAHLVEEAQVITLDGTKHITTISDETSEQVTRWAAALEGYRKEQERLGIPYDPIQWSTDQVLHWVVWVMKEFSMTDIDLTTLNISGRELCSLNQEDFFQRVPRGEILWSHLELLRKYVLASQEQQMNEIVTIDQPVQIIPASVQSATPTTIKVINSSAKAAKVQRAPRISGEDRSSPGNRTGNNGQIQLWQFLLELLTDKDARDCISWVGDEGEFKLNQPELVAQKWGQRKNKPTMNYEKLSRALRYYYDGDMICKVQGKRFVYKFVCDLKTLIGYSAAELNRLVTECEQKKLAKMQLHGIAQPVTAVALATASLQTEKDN
Method in brief: as §1

ERG = target: T4, ERG (Homo sapiens, UniProt P11308 1-479)
T4 sequence: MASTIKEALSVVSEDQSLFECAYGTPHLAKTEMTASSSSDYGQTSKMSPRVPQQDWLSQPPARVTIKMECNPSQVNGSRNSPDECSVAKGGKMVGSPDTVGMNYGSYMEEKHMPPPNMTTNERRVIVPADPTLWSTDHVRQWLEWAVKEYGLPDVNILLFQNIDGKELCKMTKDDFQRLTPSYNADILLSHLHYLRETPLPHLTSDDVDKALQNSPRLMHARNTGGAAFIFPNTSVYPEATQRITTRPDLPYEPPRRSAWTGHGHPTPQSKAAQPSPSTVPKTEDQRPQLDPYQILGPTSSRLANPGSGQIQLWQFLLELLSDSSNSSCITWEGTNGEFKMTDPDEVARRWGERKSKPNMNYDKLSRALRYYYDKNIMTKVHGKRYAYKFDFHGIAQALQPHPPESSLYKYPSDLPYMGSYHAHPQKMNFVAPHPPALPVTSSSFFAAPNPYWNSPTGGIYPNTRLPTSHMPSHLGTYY
Method in brief: as §1

ELF1 = ELF1 (Homo sapiens, UniProt P32519 1-619)
Method in brief: as §1

EHF = target: T5, EHF (Homo sapiens, UniProt Q9NZC4 1-300)
T5 sequence: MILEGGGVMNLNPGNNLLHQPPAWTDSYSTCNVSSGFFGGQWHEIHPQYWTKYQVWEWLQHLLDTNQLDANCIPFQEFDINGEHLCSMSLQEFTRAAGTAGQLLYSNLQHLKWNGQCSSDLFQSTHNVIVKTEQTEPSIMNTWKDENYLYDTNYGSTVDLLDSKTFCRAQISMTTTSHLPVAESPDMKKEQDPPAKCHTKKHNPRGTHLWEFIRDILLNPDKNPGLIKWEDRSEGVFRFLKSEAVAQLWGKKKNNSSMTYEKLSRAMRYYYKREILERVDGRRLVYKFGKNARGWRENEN
Method in brief: as §1

SPI1 = SPI1 (Homo sapiens, UniProt P17947 1-270)
Method in brief: as §1

SPIB = SPIB (Homo sapiens, UniProt Q01892 1-262)
Method in brief: as §1

ELK3 = target: T6, ELK3 (Homo sapiens, UniProt P41970 1-407)
T6 sequence: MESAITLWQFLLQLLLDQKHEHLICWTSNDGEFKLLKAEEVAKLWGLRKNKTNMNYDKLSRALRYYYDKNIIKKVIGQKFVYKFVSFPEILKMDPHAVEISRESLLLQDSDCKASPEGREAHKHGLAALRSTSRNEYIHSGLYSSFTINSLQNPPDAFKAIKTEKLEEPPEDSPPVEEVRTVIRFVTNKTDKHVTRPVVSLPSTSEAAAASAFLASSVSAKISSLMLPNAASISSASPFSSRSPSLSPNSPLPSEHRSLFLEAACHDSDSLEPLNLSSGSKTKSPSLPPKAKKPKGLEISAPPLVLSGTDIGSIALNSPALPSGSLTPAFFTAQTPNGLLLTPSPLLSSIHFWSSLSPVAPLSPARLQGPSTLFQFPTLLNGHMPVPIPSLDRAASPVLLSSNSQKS
Method in brief: as §1

FEV = target: T7, FEV (Homo sapiens, UniProt Q99581 1-238)
T7 sequence: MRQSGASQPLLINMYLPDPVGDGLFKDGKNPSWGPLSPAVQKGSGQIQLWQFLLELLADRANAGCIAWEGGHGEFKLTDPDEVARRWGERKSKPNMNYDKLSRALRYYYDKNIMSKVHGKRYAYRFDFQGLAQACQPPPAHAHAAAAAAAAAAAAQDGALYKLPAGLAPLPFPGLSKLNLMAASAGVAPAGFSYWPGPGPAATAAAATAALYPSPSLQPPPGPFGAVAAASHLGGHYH
Method in brief: as §1

ETV5 = ETV5 (Homo sapiens, UniProt P41161 1-510)
Method in brief: as §1

SPIC = target: T8, SPIC (Homo sapiens, UniProt Q8N5J4 1-248)
T8 sequence: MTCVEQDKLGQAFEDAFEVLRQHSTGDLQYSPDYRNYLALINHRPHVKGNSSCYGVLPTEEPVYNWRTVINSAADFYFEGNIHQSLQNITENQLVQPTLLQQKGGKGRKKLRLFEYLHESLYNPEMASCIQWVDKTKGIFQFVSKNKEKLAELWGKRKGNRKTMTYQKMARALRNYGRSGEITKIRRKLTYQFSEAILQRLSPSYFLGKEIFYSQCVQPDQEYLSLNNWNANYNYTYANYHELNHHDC
Method in brief: as §1

ELF4 = ELF4 (Homo sapiens, UniProt Q99607 1-663)
Method in brief: as §1

ELK4 = target: T9, ELK4 (Homo sapiens, UniProt P28324-2 1-405)
T9 sequence: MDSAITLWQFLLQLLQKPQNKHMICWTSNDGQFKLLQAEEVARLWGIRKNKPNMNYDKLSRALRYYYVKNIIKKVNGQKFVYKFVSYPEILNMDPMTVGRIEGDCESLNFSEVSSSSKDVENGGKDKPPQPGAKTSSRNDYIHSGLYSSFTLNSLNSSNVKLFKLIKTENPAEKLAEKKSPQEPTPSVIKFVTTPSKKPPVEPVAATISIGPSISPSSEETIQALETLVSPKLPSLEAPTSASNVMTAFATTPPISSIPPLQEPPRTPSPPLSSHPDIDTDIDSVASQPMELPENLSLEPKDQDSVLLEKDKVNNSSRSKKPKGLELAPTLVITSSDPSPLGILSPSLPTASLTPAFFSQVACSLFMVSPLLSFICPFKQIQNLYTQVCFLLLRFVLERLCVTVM
Method in brief: as §1

ETV2 = target: T10, ETV2 (Homo sapiens, UniProt O00321 1-342)
T10 sequence: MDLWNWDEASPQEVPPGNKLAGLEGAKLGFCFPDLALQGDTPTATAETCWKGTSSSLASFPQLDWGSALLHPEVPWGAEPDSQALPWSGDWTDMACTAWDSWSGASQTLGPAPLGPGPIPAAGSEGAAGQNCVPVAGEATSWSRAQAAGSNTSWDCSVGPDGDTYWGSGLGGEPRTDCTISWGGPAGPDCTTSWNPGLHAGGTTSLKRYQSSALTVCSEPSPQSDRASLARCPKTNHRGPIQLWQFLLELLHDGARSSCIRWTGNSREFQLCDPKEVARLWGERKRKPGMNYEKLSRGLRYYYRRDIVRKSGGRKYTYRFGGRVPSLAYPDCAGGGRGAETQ
Method in brief: as §1

ELF3 = target: T11, ELF3 (Homo sapiens, UniProt P78545 1-371)
T11 sequence: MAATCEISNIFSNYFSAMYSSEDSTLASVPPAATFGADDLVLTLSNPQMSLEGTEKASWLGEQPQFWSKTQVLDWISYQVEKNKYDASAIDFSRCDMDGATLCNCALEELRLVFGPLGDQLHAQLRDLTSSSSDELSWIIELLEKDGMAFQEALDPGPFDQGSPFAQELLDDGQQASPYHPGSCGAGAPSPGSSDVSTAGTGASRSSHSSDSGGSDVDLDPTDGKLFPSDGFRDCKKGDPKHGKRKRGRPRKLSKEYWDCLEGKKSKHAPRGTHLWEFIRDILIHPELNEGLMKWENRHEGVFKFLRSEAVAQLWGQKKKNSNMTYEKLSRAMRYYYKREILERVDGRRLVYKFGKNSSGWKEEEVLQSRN
Method in brief: as §1

ETV1 = ETV1 (Homo sapiens, UniProt P50549 1-477)
Method in brief: as §1

Sequence of SPIB (Q01892 whole entry): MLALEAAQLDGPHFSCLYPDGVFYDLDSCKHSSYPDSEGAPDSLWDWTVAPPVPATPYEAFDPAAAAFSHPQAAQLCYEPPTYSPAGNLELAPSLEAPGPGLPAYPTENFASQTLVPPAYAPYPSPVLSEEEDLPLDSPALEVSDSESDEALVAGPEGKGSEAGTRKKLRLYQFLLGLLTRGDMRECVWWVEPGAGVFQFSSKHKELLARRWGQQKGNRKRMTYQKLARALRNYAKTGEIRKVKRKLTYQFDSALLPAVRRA
Sequence of ELF4 (Q99607 whole entry): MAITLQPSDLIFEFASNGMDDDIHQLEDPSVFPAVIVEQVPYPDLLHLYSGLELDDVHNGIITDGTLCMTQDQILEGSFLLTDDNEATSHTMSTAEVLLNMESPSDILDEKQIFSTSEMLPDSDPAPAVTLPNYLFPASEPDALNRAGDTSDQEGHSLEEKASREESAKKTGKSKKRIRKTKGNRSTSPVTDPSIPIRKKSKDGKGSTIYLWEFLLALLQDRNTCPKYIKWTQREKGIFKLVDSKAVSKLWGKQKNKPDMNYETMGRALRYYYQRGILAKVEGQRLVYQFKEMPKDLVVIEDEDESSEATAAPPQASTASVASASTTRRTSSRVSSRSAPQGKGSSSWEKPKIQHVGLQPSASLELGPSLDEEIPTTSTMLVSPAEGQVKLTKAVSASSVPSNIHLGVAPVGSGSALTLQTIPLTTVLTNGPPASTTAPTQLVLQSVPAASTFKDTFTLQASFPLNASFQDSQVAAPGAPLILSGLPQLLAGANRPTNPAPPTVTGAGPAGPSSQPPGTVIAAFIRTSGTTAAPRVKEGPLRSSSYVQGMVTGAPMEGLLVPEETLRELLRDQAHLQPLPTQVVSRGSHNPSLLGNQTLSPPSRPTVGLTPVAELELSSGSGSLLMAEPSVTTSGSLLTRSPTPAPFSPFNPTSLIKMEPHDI
Sequence of ETV5 (P41161 whole entry): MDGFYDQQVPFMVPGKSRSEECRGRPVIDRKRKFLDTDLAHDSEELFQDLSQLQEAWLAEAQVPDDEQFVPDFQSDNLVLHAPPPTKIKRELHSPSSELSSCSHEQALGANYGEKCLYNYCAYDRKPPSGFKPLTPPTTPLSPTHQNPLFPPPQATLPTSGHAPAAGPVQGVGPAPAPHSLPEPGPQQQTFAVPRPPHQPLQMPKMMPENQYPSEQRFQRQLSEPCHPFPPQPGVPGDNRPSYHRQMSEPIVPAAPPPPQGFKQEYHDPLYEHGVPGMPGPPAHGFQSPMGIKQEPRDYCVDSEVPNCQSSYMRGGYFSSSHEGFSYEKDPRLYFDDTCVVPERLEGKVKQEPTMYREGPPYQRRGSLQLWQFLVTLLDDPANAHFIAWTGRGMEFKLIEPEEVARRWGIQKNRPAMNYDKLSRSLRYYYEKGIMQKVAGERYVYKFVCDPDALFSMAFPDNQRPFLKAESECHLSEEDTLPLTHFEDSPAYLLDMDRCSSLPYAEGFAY
Sequence of ELF1 (P32519 whole entry): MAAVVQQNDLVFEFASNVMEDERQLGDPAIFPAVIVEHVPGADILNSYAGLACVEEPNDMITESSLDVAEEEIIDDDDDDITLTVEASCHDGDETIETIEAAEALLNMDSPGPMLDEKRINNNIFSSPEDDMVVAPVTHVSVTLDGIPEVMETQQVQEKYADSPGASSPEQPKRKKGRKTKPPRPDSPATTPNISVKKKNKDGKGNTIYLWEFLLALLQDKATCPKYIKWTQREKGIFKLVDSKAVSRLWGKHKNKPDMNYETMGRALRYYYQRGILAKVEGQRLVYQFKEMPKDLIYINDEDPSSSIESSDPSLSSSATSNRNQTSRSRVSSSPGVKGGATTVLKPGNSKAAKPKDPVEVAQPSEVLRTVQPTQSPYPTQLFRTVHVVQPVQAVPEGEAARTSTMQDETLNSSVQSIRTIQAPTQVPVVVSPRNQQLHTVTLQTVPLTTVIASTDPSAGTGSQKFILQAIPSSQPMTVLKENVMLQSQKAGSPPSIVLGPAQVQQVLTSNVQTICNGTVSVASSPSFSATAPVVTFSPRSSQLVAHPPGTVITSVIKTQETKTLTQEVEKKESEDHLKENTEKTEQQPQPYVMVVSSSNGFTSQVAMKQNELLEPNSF
Sequence of ETV1 (P50549 whole entry): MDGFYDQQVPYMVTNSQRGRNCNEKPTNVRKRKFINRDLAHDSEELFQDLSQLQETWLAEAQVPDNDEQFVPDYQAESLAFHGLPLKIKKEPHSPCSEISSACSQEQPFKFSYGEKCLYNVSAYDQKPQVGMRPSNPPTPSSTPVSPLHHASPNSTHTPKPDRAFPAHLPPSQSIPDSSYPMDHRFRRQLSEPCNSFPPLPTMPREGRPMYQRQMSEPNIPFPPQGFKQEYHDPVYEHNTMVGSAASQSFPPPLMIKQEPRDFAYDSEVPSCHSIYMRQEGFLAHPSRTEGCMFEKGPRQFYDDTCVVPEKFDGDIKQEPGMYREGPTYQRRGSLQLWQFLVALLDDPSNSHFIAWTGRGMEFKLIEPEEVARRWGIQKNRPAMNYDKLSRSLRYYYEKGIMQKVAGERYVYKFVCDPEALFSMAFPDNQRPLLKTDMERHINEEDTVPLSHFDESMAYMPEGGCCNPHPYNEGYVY

Row | Sequence | binding signal (FLI1) | binding signal (ELK1) | binding signal (GABPA) | binding signal (ERG) | binding signal (ELF1) | binding signal (EHF) | binding signal (SPI1) | binding signal (SPIB) | binding signal (ELK3) | binding signal (FEV) | binding signal (ETV5) | binding signal (SPIC) | binding signal (ELF4) | binding signal (ELK4) | binding signal (ETV2) | binding signal (ELF3) | binding signal (ETV1)
1 | GCATCC | 1.55 fold enrichment (6-mer frequency, TF over GST control) | 1.67 fold enrichment (6-mer frequency, TF over GST control) | 1.36 fold enrichment (6-mer frequency, TF over GST control) | 1.68 fold enrichment (6-mer frequency, TF over GST control) | 1.44 fold enrichment (6-mer frequency, TF over GST control) | 1.55 fold enrichment (6-mer frequency, TF over GST control) | 1.47 fold enrichment (6-mer frequency, TF over GST control) | 1.6 fold enrichment (6-mer frequency, TF over GST control) | 1.7 fold enrichment (6-mer frequency, TF over GST control) | 1.73 fold enrichment (6-mer frequency, TF over GST control) | 1.68 fold enrichment (6-mer frequency, TF over GST control) | 1.53 fold enrichment (6-mer frequency, TF over GST control) | 1.43 fold enrichment (6-mer frequency, TF over GST control) | 1.28 fold enrichment (6-mer frequency, TF over GST control) | 1.39 fold enrichment (6-mer frequency, TF over GST control) | 1.53 fold enrichment (6-mer frequency, TF over GST control) | 1.55 fold enrichment (6-mer frequency, TF over GST control)
2 | ACCTCA | 1.2 fold enrichment (6-mer frequency, TF over GST control) | 1.16 fold enrichment (6-mer frequency, TF over GST control) | 1.29 fold enrichment (6-mer frequency, TF over GST control) | 1.15 fold enrichment (6-mer frequency, TF over GST control) | 1.23 fold enrichment (6-mer frequency, TF over GST control) | 1.28 fold enrichment (6-mer frequency, TF over GST control) | 1.22 fold enrichment (6-mer frequency, TF over GST control) | 1.19 fold enrichment (6-mer frequency, TF over GST control) | 1.19 fold enrichment (6-mer frequency, TF over GST control) | 1.17 fold enrichment (6-mer frequency, TF over GST control) | 1.16 fold enrichment (6-mer frequency, TF over GST control) | 1.33 fold enrichment (6-mer frequency, TF over GST control) | 1.2 fold enrichment (6-mer frequency, TF over GST control) | 1.26 fold enrichment (6-mer frequency, TF over GST control) | 1.2 fold enrichment (6-mer frequency, TF over GST control) | 1.24 fold enrichment (6-mer frequency, TF over GST control) | 1.32 fold enrichment (6-mer frequency, TF over GST control)
3 | CCCACA | 1.13 fold enrichment (6-mer frequency, TF over GST control) | 1.12 fold enrichment (6-mer frequency, TF over GST control) | 1.26 fold enrichment (6-mer frequency, TF over GST control) | 1.07 fold enrichment (6-mer frequency, TF over GST control) | 1.17 fold enrichment (6-mer frequency, TF over GST control) | 1.12 fold enrichment (6-mer frequency, TF over GST control) | 1.08 fold enrichment (6-mer frequency, TF over GST control) | 1.1 fold enrichment (6-mer frequency, TF over GST control) | 1.08 fold enrichment (6-mer frequency, TF over GST control) | 1.17 fold enrichment (6-mer frequency, TF over GST control) | 1.14 fold enrichment (6-mer frequency, TF over GST control) | 1.2 fold enrichment (6-mer frequency, TF over GST control) | 1.15 fold enrichment (6-mer frequency, TF over GST control) | 1.1 fold enrichment (6-mer frequency, TF over GST control) | 1.1 fold enrichment (6-mer frequency, TF over GST control) | 1.14 fold enrichment (6-mer frequency, TF over GST control) | 1.07 fold enrichment (6-mer frequency, TF over GST control)
